SMILES strings stand for the structures. Records with an inconclusive call do not appear. Active and inactive are the calls of the source. Calls follow the shape of the full dose curve.

In this assay the target is Vitamin D3 receptor (Homo sapiens) (UniProt P11473). The assay can be described thus: qHTS assay to identify small molecule agonists of the vitamin D receptor (VDR) signaling pathway (AID 743222). As to conditions: HEK293T VDR-UAS-bla, beta-lactamase FRET ratio, 16 h; series mostly up to 63.5 µM. The source says: National Center for Advancing Translational Sciences [NCATS]
Chain of Vitamin D3 receptor (Homo sapiens) (P11473 whole entry, looked up): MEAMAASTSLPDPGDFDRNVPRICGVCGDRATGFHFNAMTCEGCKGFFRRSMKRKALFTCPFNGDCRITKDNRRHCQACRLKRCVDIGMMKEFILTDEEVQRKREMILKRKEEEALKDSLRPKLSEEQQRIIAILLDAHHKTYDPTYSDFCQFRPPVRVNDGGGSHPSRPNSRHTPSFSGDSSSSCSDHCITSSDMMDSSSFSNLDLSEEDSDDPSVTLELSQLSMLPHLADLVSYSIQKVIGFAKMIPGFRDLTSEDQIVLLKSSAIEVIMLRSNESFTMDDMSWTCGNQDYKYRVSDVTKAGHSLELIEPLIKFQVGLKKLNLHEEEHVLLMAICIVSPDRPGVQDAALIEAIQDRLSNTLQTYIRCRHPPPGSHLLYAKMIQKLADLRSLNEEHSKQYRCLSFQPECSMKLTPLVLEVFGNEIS
NIH Chemical Genomics Center [NCGC]
U.S. Environmental Protection Agency [EPA]
National Institutes of Environmental Health Sciences [NIEHS]
National Toxicology Program [NTP]
U.S. Food and Drug Administration [FDA]
The vitamin D receptor (VDR), a member of nuclear hormone receptor superfamily, plays a critical role in calcium homeostasis and bone metabolism. It is also involved in cell differentiation and growth, and thrombogenicity.
Tox21 Assay Protocol Summary:
VDR-bla cells were dispensed at 2,000 cells/6 uL/well into black wall/clear-bottom 1536-well plates using a Multidrop Combi (Thermo Fisher Scientific, Waltham, MA) dispenser. After the assay plates were incubated at a 37C and 5% CO2 for 4 h, 23 nL of compounds dissolved in DMSO, positive controls or DMSO only was transferred to the assay plate by a Pintool station (Kalypsys, San Diego, CA). The plates were incubated at 37C and 5% CO2 for 16 h. After 1 uL of LiveBLAzerTM B/G FRET substrate was added using a Bioraptr Flying Reagent Dispenser (FRD) workstation (Beckman Coulter, Indianapolis, IN, USA), the plates were incubated at room temperature for 2 h, and fluorescence intensity was measured by an Envision plate reader (PerkinElmer, Shelton, CT).
As to `CN(C)CCn1nnnc1SCC1=C(C(=O)O)N2C(=O)[C@@H](NC(=O)Cc3csc(N)n3)[C@H]2SC1`, the result was inactive.
To `CC(C)CCCCCCN` belongs “inactive”.
Take `CNc1ncnc2nc[nH]c12`: the outcome was inactive.
Turning to `Nc1ccn(C2CO[C@H](CO)O2)c(=O)n1` (stereo not given in full), the result was inactive.
For `COC(=O)CCCC(=O)O`, the result was inactive.
Under `c1ccc(SCCSc2ccccc2)cc1` stands “inactive”; under `c1cc(CN2CCCCC2)cc(OCCCNc2nc3ccccc3s2)c1`, “inactive”; under `Nc1nc2c(ncn2CCC(CO)CO)c(=O)[nH]1`, “inactive”.
Regarding `c1ccc2cnncc2c1`, the result was inactive.
Turning to `CC(C)N1C(=O)c2ccccc2C1=O`, the result was inactive.
For the molecule `O=C(CCOCCOCCOCCOCCC(=O)Nc1c(I)cc(I)c(C(=O)O)c1I)Nc1c(I)cc(I)c(C(=O)O)c1I`, the outcome was inactive.
On to `CCCCCCOC(=O)CC(CC(=O)OCCCCCC)(OC(=O)CCC)C(=O)OCCCCCC`, for which the outcome was inactive.
Under `Cc1cc(C)c(NC(=O)CN(CC(=O)O)CC(=O)O)c(C)c1Br` stands “inactive”; under `NC(=O)Nc1nc2ccccc2[nH]1`, “inactive”.
Consider `C1CCCCCCCCCCC1`, for which the result was inactive.
Turning to `CC(C)COC(=O)c1ccccc1O`, the result was inactive.
Under `N#CC1(O)CCCCC1` stands “inactive”.
To `CCCC=O` belongs “inactive”.
To `CCC(=O)c1cccc(Cl)c1` belongs “inactive”; to `CC(C)(C)C(=O)/C=C/c1ccc(Cl)cc1`, “inactive”.
As to `O=C1CC2(CCCC2)CC(=O)N1`, the outcome was inactive.
Under `CO[Si](CCCNCCC[Si](OC)(OC)OC)(OC)OC` stands “inactive”; under `COc1cc(C(=O)N2CCOCC2)cc(OC)c1OC`, “inactive”; under `CCO[Si](C)(OCC)OCC`, “inactive”.
Under `NC(=O)c1ncn([C@@H]2O[C@H](CO)[C@@H](O)[C@H]2O)c1N` stands “inactive”; under `Cc1cc(C)cc(OCC2CNC(=O)O2)c1` (stereo not given), “inactive”; under `Cc1c(C)n(CCN(C)C)c2ccc(C(=O)OCCN(C)C)cc12`, “inactive”.
Regarding `COC(C(=O)O)c1ccccc1` (stereo not given), the outcome was inactive.
Under `NC1CCN(c2cccc(Cl)n2)CC1` stands “inactive”; under `CCCCNc1ccccc1`, “inactive”.
To `CCCCc1ccc2cccc(S(=O)(=O)O)c2c1` belongs “inactive”; to `N#CCc1ccccc1[N+](=O)[O-]`, “inactive”; to `C(=C(c1ccccc1)c1ccccc1)c1ccccc1`, “inactive”.
To `O=C(O)c1ccc[n+]([O-])c1` belongs “inactive”; to `CCN(CC)S(=O)(=O)c1ccc(C(=O)O)cc1`, “inactive”; to `CC(C)CCCC(C)CCCC(C)CCCCC(C)CCCC(C)CCCC(C)C` (stereo not given), “inactive”.
As for `NCCNC(=O)c1ccc(Cl)cn1`, the result was inactive.
To `CCO[Si](CCCN=C=O)(OCC)OCC` belongs “inactive”; to `C1C2OC2C2C1C1CC2C2OC12` (stereo not given), “inactive”; to `Cc1ccccc1C(=O)O`, “inactive”.
